Holding throughout (details): mRNA level, 48 h; actives raise or lower the signal
Read-out in assay [1]: ABC Transporter (ABCB11), ABCB11 (gene 8647)
Put plainly: LTEA_HepaRG_ABCB11: Life Technologies and Expression Analysis (LTEA) Assay for ABC Transporter (ABCB11) using HepaRG (AID 2283463). An outline of the steps:
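ABCB11 transcript levels are read by Fluidigm TaqMan qRT-PCR after 48 h chemical treatment of human HepaRG cells. Concentrations span 100 uM downward in half-log steps with 0.5% DMSO; gain or loss is fitted against DMSO controls.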

Read-out in assay [2]: ABC Transporter (ABCC2), ABCC2 (gene 1244)
Briefly: LTEA_HepaRG_ABCC2: Life Technologies and Expression Analysis (LTEA) Assay for ABC Transporter (ABCC2) using HepaRG (AID 2283464). In short, it runs like this: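 qRT-PCR (TaqMan, Fluidigm array) read-out of ABCC2 mRNA, normalized to three housekeeping genes. Differentiated HepaRG cells were treated 48 h in serum-free induction medium with 8-point half-log series from 100 uM in 0.5% DMSO; curves fitted bidirectionally relative to DMSO.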

Read-out in assay [3]: Broad substrate specificity ATP-binding cassette transporter ABCG2 (Homo sapiens) (UniProt Q9UNQ0)
Briefly: LTEA_HepaRG_ABCG2: Life Technologies and Expression Analysis (LTEA) Assay for ABC Transporter (ABCG2) using HepaRG (AID 2283465). An outline of the steps:
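Read-out is ABCG2 mRNA induction or loss quantified by qRT-PCR after 48 h chemical treatment of human HepaRG cells, normalized to three housekeeping genes. Concentrations reached 100 uM top in half-log steps; fitting was bidirectional against 0.5% DMSO.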

Read-out in assay [4]: ATP-citrate lyase (ACLY), ACLY (gene 47)
Put plainly: LTEA_HepaRG_ACLY: Life Technologies and Expression Analysis (LTEA) Assay for ATP-citrate lyase (ACLY) using HepaRG (AID 2283466). In short, it runs like this:
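HepaRG, 48 h exposure, 8-pt half-log dilutions (top 100 uM), 0.5% DMSO. Readout: ACLY mRNA, TaqMan qRT-PCR, housekeeping-normalized (ACTB/GAPDH/POLR2A). Bidirectional curve fit vs DMSO.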

Read-out in assay [5]: Peroxisomal acyl-coenzyme A oxidase 1 (ACOX1) gene, ACOX1 (gene 51)
Briefly: LTEA_HepaRG_ACOX1: Life Technologies and Expression Analysis (LTEA) Assay for Peroxisomal acyl-coenzyme A oxidase 1 (ACOX1) gene using HepaRG (AID 2283467). In short, it runs like this:
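Measured by qRT-PCR against three housekeeping genes: ACOX1 transcript change in human HepaRG cells after 48 h dosing. Concentrations ran up to 100 uM in half-log steps. Curves were fitted bidirectionally relative to 0.5% DMSO.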

Read-out in assay [6]: Alkaline Phosphatase, Placental (ALPP) gene, ALPP (gene 250)
Briefly: LTEA_HepaRG_ALPP: Life Technologies and Expression Analysis (LTEA) Assay for Alkaline Phosphatase, Placental (ALPP) gene using HepaRG (AID 2283468).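 As to AC50: differentiated human HepaRG liver cells in serum-free induction medium.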 An outline of the steps: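 qRT-PCR readout of ALPP mRNA (Fluidigm TaqMan), normalized to ACTB/GAPDH/POLR2A, after 48 h chemical exposure of HepaRG cells; 8-point half-log series, top 100 uM, 0.5% DMSO vehicle. Bidirectional curve fit versus DMSO baseline.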

Read-out in assay [7]: Bcl-2 (BAD) gene, BAD (gene 572)
Briefly: LTEA_HepaRG_BAD: Life Technologies and Expression Analysis (LTEA) Assay for Bcl-2 (BAD) gene using HepaRG (AID 2283469). In short, it runs like this:
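BAD transcript change, measured by qRT-PCR against three housekeeping genes and fitted in both directions relative to 0.5% DMSO, after 48 h chemical treatment of human HepaRG liver cells at concentrations up to 100 uM.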

Read-out in assay [8]: Bcl-2 (BAX) gene, BAX (gene 581)
Briefly: LTEA_HepaRG_BAX: Life Technologies and Expression Analysis (LTEA) Assay for Bcl-2 (BAX) gene using HepaRG (AID 2283470). An outline of the steps:
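Concentration-response endpoint fitted in both directions relative to 0.5% DMSO vehicle. Human HepaRG cultures receive test chemicals for 48 h at up to 100 uM; BAX mRNA is quantified by qRT-PCR against housekeeping genes.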

Read-out in assay [9]: adenosine kinase (ADK) gene, ADK (gene 132)
Briefly: LTEA_HepaRG_ADK: Life Technologies and Expression Analysis (LTEA) Assay for adenosine kinase (ADK) gene using HepaRG (AID 2283471). In short, it runs like this: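 HepaRG (human liver), 48 h chemical exposure, 8-pt half-log series, top 100 uM, 0.5% DMSO vehicle. Readout: ADK mRNA by qRT-PCR vs housekeeping genes; bidirectional curve fit relative to DMSO baseline.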

Read-out in a further assay: BCL2L11 (gene 10018)
Briefly: LTEA_HepaRG_BCL2L11: Life Technologies and Expression Analysis (LTEA) Assay for Bcl-2 (BCL2L11) gene using HepaRG (AID 2283473). An outline of the steps:
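HepaRG, 48 h exposure, 8-pt half-log series from 100 uM in 0.5% DMSO, duplicates; qRT-PCR (Fluidigm TaqMan) for BCL2L11, housekeeping-normalized; bidirectional curve fit relative to DMSO baseline.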

Read-out in assay [10]: Apolipoprotein A-V (APOA5) gene, APOA5 (gene 116519)
Briefly: LTEA_HepaRG_APOA5: Life Technologies and Expression Analysis (LTEA) Assay for Apolipoprotein A-V (APOA5) gene using HepaRG (AID 2283474). An outline of the steps:
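HepaRG, 48 h chemical exposure in serum-free induction medium, 8-pt half-log series (top 100 uM), 0.5% DMSO vehicle, duplicates. Readout: APOA5 mRNA by qRT-PCR, housekeeping-normalized; bidirectional fit vs DMSO baseline.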

Read-out in assay [11]: Apoptosis regulator Bcl-2 (Homo sapiens) (UniProt P10415)
Put plainly: LTEA_HepaRG_BCL2: Life Technologies and Expression Analysis (LTEA) Assay for Bcl-2 gene using HepaRG (AID 2283475). In short, it runs like this:
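Expression change of BCL2 mRNA in HepaRG after 48 h dosing, quantified by TaqMan qRT-PCR against three endogenous controls. Concentration-response used eight points up to 100 uM, vehicle 0.5% DMSO.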

Read-out in assay [12]: Bcl-2 (BID) gene, BID (gene 637)
Briefly: LTEA_HepaRG_BID: Life Technologies and Expression Analysis (LTEA) Assay for Bcl-2 (BID) gene using HepaRG (AID 2283476). In short, it runs like this:
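Gain or loss of BID expression is fitted relative to 0.5% DMSO vehicle. Human HepaRG liver cells received a 48 h chemical exposure over an eight-point concentration range.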

Read-out in the next assay: Caspase-3 (Homo sapiens) (UniProt P42574)
Put plainly: LTEA_HepaRG_CASP3: Life Technologies and Expression Analysis (LTEA) Assay for cysteine-aspartic acid protease (CASP3) using HepaRG (AID 2283477). An outline of the steps: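 HepaRG, 48 h exposure, 8 conc. (top 100 uM, half-log steps, duplicate), 0.5% DMSO vehicle; qRT-PCR of CASP3 transcript, housekeeping-normalised (ACTB/GAPDH/POLR2A); bidirectional curve fit vs DMSO baseline.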

Read-out in assay [13]: Cytochrome P450 (CYP24A1), CYP24A1 (gene 1591)
Briefly: LTEA_HepaRG_CYP24A1: Life Technologies and Expression Analysis (LTEA) Assay for Cytochrome P450 (CYP24A1) using HepaRG (AID 2283478). An outline of the steps:
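qRT-PCR read-out: CYP24A1 transcript levels normalized to three housekeeping genes, bidirectional curve fits against 0.5% DMSO baseline. Human HepaRG cells treated 48 h with chemicals at eight concentrations from 100 uM in half-log steps.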

Read-out in assay [14]: Cytochrome P450 (CYP1A2), CYP1A2 (gene 1544)
Put plainly: LTEA_HepaRG_CYP1A2: Life Technologies and Expression Analysis (LTEA) Assay for Cytochrome P450 (CYP1A2) using HepaRG (AID 2283479). In short, it runs like this:
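HepaRG, 48 h exposure, top 100 uM, half-log 8-pt, 0.5% DMSO vehicle, duplicates. Readout: TaqMan qRT-PCR of CYP1A2 mRNA, housekeeping-normalized (ACTB/GAPDH/POLR2A). Gain/loss fit relative to DMSO baseline.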

Read-out in assay [15]: Cytochrome P450 (CYP2B6), CYP2B6 (gene 1555)
Put plainly: LTEA_HepaRG_CYP2B6: Life Technologies and Expression Analysis (LTEA) Assay for Cytochrome P450 (CYP2B6) using HepaRG (AID 2283481). In short, it runs like this: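 Read-out is CYP2B6 mRNA by TaqMan qRT-PCR, normalized to three housekeeping genes and fitted bidirectionally against 0.5% DMSO baseline. Human HepaRG cells received test chemicals for 48 h, top concentration 100 uM, half-log dilutions.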

Read-out in assay [16]: Cytochrome P450 2C19 (Homo sapiens) (UniProt P33261)
Put plainly: LTEA_HepaRG_CYP2C19: Life Technologies and Expression Analysis (LTEA) Assay for CYP2C19 using HepaRG (AID 2283482). In short, it runs like this:
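HepaRG, 48 h chemical exposure, 8-pt half-log series from 100 uM in 0.5% DMSO, duplicates. Readout: CYP2C19 mRNA by TaqMan qRT-PCR, housekeeping-normalized. Bidirectional fit vs DMSO baseline; phenobarbital 1mM as induction control.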

Read-out in assay [17]: cysteine-aspartic acid protease (CASP8), CASP8 (gene 841)
Briefly: LTEA_HepaRG_CASP8: Life Technologies and Expression Analysis (LTEA) Assay for cysteine-aspartic acid protease (CASP8) using HepaRG (AID 2283480). In short, it runs like this:
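HepaRG, 48 h exposure, duplicate wells; 8 conc, half-log from 100 uM, 0.5% DMSO. Serum-free induction medium. CASP8 mRNA by TaqMan qRT-PCR, norm. ACTB/GAPDH/POLR2A; gain/loss fitted vs DMSO.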

Each structure is given as a SMILES string. Calls of active or inactive are those of the source. The calls were made as follows: active = hit-call score of the fitted dose curve at least 0.9, where 1 is the maximum; inactive = score below 0.9.

Chain of Broad substrate specificity ATP-binding cassette transporter ABCG2 (Homo sapiens) (Q9UNQ0 whole entry, looked up): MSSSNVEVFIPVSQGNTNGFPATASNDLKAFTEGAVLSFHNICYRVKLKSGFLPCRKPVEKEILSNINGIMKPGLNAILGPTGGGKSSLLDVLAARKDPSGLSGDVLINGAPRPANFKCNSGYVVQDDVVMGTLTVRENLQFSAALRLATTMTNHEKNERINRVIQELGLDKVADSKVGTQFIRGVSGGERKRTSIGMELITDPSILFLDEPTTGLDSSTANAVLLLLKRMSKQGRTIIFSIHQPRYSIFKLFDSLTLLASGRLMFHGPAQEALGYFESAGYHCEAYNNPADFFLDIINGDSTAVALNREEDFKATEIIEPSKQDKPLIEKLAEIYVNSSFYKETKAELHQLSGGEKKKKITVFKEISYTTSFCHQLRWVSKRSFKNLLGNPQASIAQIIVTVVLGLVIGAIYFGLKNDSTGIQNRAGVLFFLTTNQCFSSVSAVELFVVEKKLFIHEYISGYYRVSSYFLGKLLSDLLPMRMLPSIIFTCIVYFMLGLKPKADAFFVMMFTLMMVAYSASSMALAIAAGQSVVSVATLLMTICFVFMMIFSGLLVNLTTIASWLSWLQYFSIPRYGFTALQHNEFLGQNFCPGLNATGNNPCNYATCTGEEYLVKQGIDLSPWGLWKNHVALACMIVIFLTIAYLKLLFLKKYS
Chain of Cytochrome P450 2C19 (Homo sapiens) (P33261 whole entry, looked up): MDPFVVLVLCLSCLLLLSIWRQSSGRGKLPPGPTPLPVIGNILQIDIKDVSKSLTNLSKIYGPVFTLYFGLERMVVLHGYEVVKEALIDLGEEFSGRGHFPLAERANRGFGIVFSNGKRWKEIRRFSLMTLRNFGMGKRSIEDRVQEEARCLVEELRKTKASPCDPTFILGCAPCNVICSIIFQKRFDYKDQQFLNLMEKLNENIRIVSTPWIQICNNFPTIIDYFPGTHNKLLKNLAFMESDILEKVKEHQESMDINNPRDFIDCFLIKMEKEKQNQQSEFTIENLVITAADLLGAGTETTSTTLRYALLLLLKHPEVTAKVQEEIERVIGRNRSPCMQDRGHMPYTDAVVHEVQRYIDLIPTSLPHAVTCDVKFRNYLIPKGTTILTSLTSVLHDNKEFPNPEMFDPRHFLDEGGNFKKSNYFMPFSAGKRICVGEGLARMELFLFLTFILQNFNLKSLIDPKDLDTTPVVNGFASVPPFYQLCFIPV
Chain of Apoptosis regulator Bcl-2 (Homo sapiens) (P10415 whole entry, looked up): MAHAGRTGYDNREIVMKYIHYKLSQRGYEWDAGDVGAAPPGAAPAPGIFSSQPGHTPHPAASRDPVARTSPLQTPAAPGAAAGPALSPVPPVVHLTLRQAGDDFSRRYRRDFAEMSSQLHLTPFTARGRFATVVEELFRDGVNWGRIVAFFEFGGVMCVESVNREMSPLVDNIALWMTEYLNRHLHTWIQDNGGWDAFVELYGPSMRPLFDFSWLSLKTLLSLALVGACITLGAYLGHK
Chain of Caspase-3 (Homo sapiens) (P42574 whole entry, looked up): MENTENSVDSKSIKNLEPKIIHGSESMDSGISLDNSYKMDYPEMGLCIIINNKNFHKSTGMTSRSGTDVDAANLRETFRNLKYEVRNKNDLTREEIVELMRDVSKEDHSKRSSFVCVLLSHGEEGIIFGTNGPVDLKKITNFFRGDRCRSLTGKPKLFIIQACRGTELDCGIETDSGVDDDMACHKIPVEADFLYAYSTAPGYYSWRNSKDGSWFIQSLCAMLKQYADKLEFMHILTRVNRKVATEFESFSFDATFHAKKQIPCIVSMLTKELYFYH

For `CCCCCCCCCCCCc1ccccc1`, the molecule was classed as inactive in assay [1], in assay [2], in assay [3], in assay [4], in assay [5] and in [6]. Besides, the result (in [7]; in [8]; in assay [9]; with BCL2L11 (gene 10018); in [10]; in assay [11]) was inactive. In addition, the molecule was classed as inactive (in assay [12]; with Caspase-3 (Homo sapiens); in assay [13]; in [14]; in assay [15]; in assay [16]).

As to `Nc1ccc(Nc2ccccc2)cc1`, the AC50 (in general, the concentration at which the activity in the assay is half-maximal) in [1] is 69.2 µM (active); in assay [6], 50 µM (active); in [7] it was 11.9 µM (active); in assay [14], 4.54 µM (active); in assay [15] it was 33.7 µM (active). For the same molecule, the result in assay [2], in assay [3], in [4], in [5], in assay [8] and in assay [9] was inactive. The molecule was classed as inactive (with BCL2L11 (gene 10018); in [10]; in assay [11]; in assay [12]; in the assay with Caspase-3 (Homo sapiens); in [13]). The outcome in assay [16] was inactive.

Take `CC[C@H]1OC(=O)[C@H](C)[C@@H](O[C@H]2C[C@@](C)(OC)[C@@H](O)[C@H](C)O2)[C@H](C)[C@@H](O[C@@H]2O[C@H](C)C[C@H](N(C)C)[C@H]2O)[C@](C)(O)C[C@@H](C)C(=O)[C@H](C)[C@@H](O)[C@]1(C)O`: the molecule was classed as inactive in assay [1], in assay [2], in assay [3], in assay [4], in [5] and in assay [6]. Besides, the molecule was classed as inactive (in assay [7]; in assay [8]; with BCL2L11 (gene 10018); in assay [10]; in assay [11]; in [12]). The molecule was classed as inactive (with Caspase-3 (Homo sapiens); in assay [13]; in [17]; in assay [16]). Further, the AC50 in [14] was 59.1 µM (active); in assay [15] it was 5.59 µM (active).

For `Clc1nc(Cl)c(Cl)c(Cl)c1Cl`, the call in [1], in assay [2], in [3], in assay [4], in assay [5] and in [6] was inactive. For the same molecule, the molecule was called inactive (in assay [7]; in [8]; in assay [9]; with BCL2L11 (gene 10018); in [10]; in [11]). For the same molecule, the call (in [12]; in the assay with Caspase-3 (Homo sapiens); in assay [13]; in assay [14]; in assay [15]; in [16]) was inactive.

The record behind these values is PubChem BioAssay (EPA / NIEHS).
